Test results: PubChem BioAssay (NCI)
The panel holds about 79,000 compounds, 15% with a hit somewhere; the sample as a whole holds those more often. Unmarked numbers belong to inactive results. Active and inactive are the calls of the source. Cut-off read from the data, not from the text of the source: active = growth inhibition above about 70%; inactive = the rest.

Tests used:
[1] = NCI Yeast Anticancer Drug Screen. Data for the rad50 strain (AID 155);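 note: 0% = growth of vehicle-only cultures of the same strain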; settings: S. cerevisiae rad50 strain growth inhibition, stronger effect = higher value
Summary of the method: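 Inhibition values express reduced yeast growth in compound-treated cultures relative to vehicle-treated controls.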

[2] = NCI Yeast Anticancer Drug Screen. Data for the mec2-1 strain (AID 157); settings: S. cerevisiae mec2-1 strain, stronger effect = higher value
Summary of the method: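 Using mec2-1 yeast: add compound, measure growth, express inhibition versus vehicle-treated cultures.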

[3] = NCI Yeast Anticancer Drug Screen. Data for the sgs1 mgt1 strain (AID 161);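 note: 0% = growth of cultures given vehicle only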; settings: S. cerevisiae sgs1 mgt1 strain, stronger effect = higher value
Summary of the method: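 Compounds are added to genetically altered yeast, and growth is compared with cultures given vehicle alone to give percent inhibition.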

[4] = NCI Yeast Anticancer Drug Screen. Data for the cln2 rad14 strain (AID 165);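 note: 0% = growth equal to vehicle treated cultures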; settings: S. cerevisiae cln2 rad14 strain, stronger effect = higher value
Summary of the method: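 Yeast strain cln2 rad14, bearing defects in cell cycle control and DNA repair, serves as the test system; values reflect growth inhibition compared with vehicle.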

[5] = NCI Yeast Anticancer Drug Screen. Data for the bub3 strain (AID 167); settings: S. cerevisiae bub3 mutant strain, stronger effect = higher value
Summary of the method: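 Steps: expose the mutant yeast strain to compound; grow alongside vehicle-treated cultures; measure growth; express inhibition against the vehicle cultures.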

[6] = NCI Yeast Anticancer Drug Screen. Data for the mlh1 rad18 strain (AID 175); settings: S. cerevisiae mlh1 rad18 strain growth inhibition, stronger effect = higher value
Summary of the method: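 Steps: expose repair-defective yeast to compound; measure growth; express inhibition against vehicle-treated controls.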

[7] = at 5.0 µM (retest, dose inferred, filed as 0.5)
[8] = at 50.0 µM (retest, dose inferred, filed as 5.0)

| SMILES | growth inhibition [1, 7] | growth inhibition [1, 8] | growth inhibition ([1]; at 50.0 µM) | growth inhibition [2, 7] | growth inhibition [2, 8] | growth inhibition ([2]; at 50.0 µM) | growth inhibition [3, 7] | growth inhibition [3, 8] | growth inhibition ([3]; at 50.0 µM) | growth inhibition [4, 7] | growth inhibition [4, 8] | growth inhibition ([4]; at 50.0 µM) | growth inhibition [5, 7] | growth inhibition [5, 8] | growth inhibition ([5]; at 50.0 µM) | growth inhibition [6, 7] | growth inhibition [6, 8] | growth inhibition ([6]; at 50.0 µM) |
| --- | --- | --- | --- | --- | --- | --- | --- | --- | --- | --- | --- | --- | --- | --- | --- | --- | --- | --- |
| CN(C)c1nc(=Nc2ccc(N=c3nc(N(C)C)ss3)cc2)ss1 | 0% | 97% (active) | 91.8% (active) | 4% | 96% (active) | 92.8% (active) | 28% | 98% (active) | 88.2% (active) | -4% | 93% (active) | 69% | 4% | 98% (active) | 93.4% (active) | 11% | 98% (active) | 96.9% (active) |
| OCCOCCO[P+]1(OCCOCCO)n2c3ccc2C(c2ccccc2)=C2C=CC(=N2)C(c2ccccc2)=c2ccc(n21)=C(c1ccccc1)C1=NC(=C3c2ccccc2)C=C1 | 99% (active) | 98% (active) | 91.3% (active) | 100% (active) | 99% (active) | 92.2% (active) | 99% (active) | 98% (active) | 92% (active) | 97% (active) | 99% (active) | 91.4% (active) | 100% (active) | 99% (active) | 89% (active) | 97% (active) | 98% (active) | 85.8% (active) |
| CS(=O)(=O)c1nc(Cl)c(Cl)c(C#N)c1Cl | 50% | 99% (active) | 98.3% (active) | 76% (active) | 99% (active) | 98.9% (active) | 66% | 99% (active) | 99.2% (active) | 23% | 99% (active) | 84.5% (active) | 88% (active) | 99% (active) | 99.2% (active) | 85% (active) | 99% (active) | 99% (active) |
| Cc1ccnc2c1ccc1c(C)ccnc12 | 10% | 98% (active) | 99% (active) | -17% | 99% (active) | 99.1% (active) | 14% | 99% (active) | 99.2% (active) | -21% | 97% (active) | 98.5% (active) | -25% | 98% (active) | 99.1% (active) | 1% | 98% (active) | 99% (active) |
| C/C(=N\NC(=S)N(C)C1CCCCC1)c1ccc2ccccc2n1 | 18% | 88% (active) | 83.2% (active) | 28% | 97% (active) | 80.2% (active) | 28% | 93% (active) | 81.8% (active) | 33% | 88% (active) | 84% (active) | 33% | 96% (active) | 76.9% (active) | 19% | 97% (active) | 89.2% (active) |
| COC(OC)(c1ccccc1)C(I)I | 100% (active) | 100% (active) | 99% (active) | 100% (active) | 100% (active) | 99.4% (active) | 100% (active) | 100% (active) | 99.3% (active) | 100% (active) | 99% (active) | 99.5% (active) | 100% (active) | 100% (active) | 99.3% (active) | 100% (active) | 99% (active) | 99.5% (active) |
| O=Nc1ccccc1N=O | 48% | 99% (active) | 99.5% (active) | 30% | 99% (active) | 99.4% (active) | 59% | 99% (active) | 99.2% (active) | 36% | 97% (active) | 98.3% (active) | 80% (active) | 99% (active) | 99.3% (active) | 91% (active) | 99% (active) | 99.4% (active) |
| C/C=C(/CN/C(=C\[N+](=O)[O-])c1ccccc1)c1ccccc1 | 0% | 87% (active) | 96.5% (active) | -4% | 86% (active) | 95% (active) | 0% | 79% (active) | 94.3% (active) | -1% | 37% | 75.2% (active) | 8% | 74% (active) | 92.7% (active) | -8% | 84% (active) | 95.5% (active) |
| O=S(O)CCCCCSSc1ccccc1 | -1% | 12% | 22.9% | 4% | 40% | 12.1% | 3% | 36% | 30.1% | -9% | 14% | 50.5% | 11% | 73% (active) | 74.5% (active) | 4% | 31% | 48.9% |
| CC(/C(=N/NC(=O)C(N)=O)c1c(Cl)ccc(Cl)c1O)C1(O)C(=O)Nc2ccccc21 (stereo not given) | 9% | 53% | 53.8% | 2% | 29% | 57.4% | 9% | 53% | 52.5% | 14% | 18% | 20.5% | 4% | 52% | 44% | 9% | 32% | 86.5% (active) |
